Measured values taken from PubChem BioAssay (Tox21).
Values without a mark were called inactive. Inconclusive results are not listed. Where a call stands in place of a potency, no number is given. The source made the active and inactive calls. Unless noted, calls follow the shape of the dose curve; as a rule, active = well fitted curve in the direction sought with a large enough effect in the repeat runs; inconclusive = weak or mixed curves; inactive = no such curve, though single readings can be large; an effect the other way counts as inactive or inconclusive.

Key:
[1] = target: Acetylcholinesterase (Homo sapiens) (UniProt P22303); test: Acetylcholinesterase (AChE) small molecule antagonists: fluorescence cell-based qHTS assay (AID 1347398; calls by dose curve; also: nearly all actives have a fitted effect of over 50% in size); details: SH-SY5Y cells; Potency: AChE activity; series mostly up to 115 µM
Sequence of Acetylcholinesterase (Homo sapiens) (P22303 whole entry, looked up): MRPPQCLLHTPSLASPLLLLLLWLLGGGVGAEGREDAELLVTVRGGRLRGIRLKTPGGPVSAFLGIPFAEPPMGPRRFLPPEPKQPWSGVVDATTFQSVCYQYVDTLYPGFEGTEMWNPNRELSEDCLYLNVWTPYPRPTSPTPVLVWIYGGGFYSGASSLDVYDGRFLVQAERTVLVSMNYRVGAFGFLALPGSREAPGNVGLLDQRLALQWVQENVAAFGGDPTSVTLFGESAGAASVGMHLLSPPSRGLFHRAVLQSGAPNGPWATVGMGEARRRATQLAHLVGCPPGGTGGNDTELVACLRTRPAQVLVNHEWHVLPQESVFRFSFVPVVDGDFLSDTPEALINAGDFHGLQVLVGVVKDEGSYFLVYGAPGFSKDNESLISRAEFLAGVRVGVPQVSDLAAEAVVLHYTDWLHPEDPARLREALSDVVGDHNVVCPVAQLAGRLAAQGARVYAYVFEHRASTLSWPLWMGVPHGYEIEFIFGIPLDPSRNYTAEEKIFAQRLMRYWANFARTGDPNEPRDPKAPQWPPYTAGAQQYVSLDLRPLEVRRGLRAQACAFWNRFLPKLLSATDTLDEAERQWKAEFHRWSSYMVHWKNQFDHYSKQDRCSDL
Procedure, shortened: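 SH-SY5Y cells (2000/well), attached overnight, incubated with compound 30 min at 37 C. Acetylthiocholine plus Thiolite Green then added for 40 min at room temperature. Thiocholine fluorescence (Ex/Em 490/520 nm) reports cellular AChE activity.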

[2] = target: Acetylcholinesterase (Homo sapiens) (UniProt P22303); test: Acetylcholinesterase (AChE) small molecule antagonists: enzyme-based qHTS assay with human liver microsomes (AID 1347399; calls by dose curve; also: nearly all actives have a fitted effect of over 60% in size); details: Potency: qHTS inhibition; series mostly up to 115 µM
Procedure, shortened: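 Recombinant human AChE (50 mU/mL in the enzyme mix) and human liver microsomes (0.25 mg/mL final) were preincubated with compound and NADPH (0.25 mg/mL final) for 30 min at 37 C. Acetylthiocholine/DTNB was then added; thiocholine was read colorimetrically after 10 min at room temperature.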

[3] = target: Cytochrome P450 2D6 (Homo sapiens) (UniProt P10635); test: Cytochrome P450 Family 2 Subfamily D Member 6 (CYP2D6) small molecule antagonists: luciferase reporter qHTS assay (AID 1671196); details: P450-Glo CYP2D6 enzyme assay, luciferin luminescence, 1 h; series mostly up to 115 µM; also: nearly all actives have a fitted effect of over 50% in size
Sequence of Cytochrome P450 2D6 (Homo sapiens) (P10635 whole entry, looked up): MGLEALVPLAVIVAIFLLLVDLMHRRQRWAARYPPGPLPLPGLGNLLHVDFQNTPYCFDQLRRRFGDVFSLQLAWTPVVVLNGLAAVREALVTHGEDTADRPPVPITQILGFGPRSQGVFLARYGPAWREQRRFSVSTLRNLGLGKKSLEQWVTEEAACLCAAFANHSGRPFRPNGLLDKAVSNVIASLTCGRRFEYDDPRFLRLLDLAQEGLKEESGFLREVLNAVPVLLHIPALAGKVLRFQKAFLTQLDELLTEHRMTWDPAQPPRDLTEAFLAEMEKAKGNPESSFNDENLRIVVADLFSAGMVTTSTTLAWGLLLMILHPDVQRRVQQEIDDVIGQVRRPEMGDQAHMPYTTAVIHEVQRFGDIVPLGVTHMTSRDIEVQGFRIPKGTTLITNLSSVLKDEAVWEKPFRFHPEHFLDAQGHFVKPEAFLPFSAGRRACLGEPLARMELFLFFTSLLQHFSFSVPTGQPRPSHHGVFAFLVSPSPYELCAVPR
Procedure, shortened: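 Each well received CYP2D6 with its proluciferin substrate and chemical, sat 10 min, then got NADPH regeneration solution for 1 h at room temperature. Luminescence in RLU served as the activity measure.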

[4] = target: Cytochrome P450 2C9 (Homo sapiens) (UniProt P11712); test: Cytochrome P450 Family 2 Subfamily C Member 9 (CYP2C9) small molecule antagonists: luciferase reporter qHTS assay (AID 1671198); details: P450-Glo CYP2C9 enzyme assay, luciferin luminescence; series mostly up to 115 µM; also: nearly all actives have a fitted effect of over 50% in size
Sequence of Cytochrome P450 2C9 (Homo sapiens) (P11712 whole entry, looked up): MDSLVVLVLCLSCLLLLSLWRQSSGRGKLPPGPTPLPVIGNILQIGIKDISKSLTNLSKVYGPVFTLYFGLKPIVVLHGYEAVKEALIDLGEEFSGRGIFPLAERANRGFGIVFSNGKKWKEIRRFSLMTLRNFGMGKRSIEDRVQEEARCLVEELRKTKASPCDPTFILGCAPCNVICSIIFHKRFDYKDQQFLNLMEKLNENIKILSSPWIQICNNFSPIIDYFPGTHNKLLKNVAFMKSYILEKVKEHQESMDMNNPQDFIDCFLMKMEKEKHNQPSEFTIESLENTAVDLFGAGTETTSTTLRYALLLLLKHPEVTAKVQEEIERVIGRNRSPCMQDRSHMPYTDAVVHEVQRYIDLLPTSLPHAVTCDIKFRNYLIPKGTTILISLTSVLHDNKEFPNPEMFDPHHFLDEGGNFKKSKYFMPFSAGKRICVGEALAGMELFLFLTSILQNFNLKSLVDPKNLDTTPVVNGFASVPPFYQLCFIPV
Procedure, shortened: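 P450-Glo proluciferin substrate with CYP2C9 enzyme; 10 min RT preincubation, then NADPH regeneration 1 h at 37C; luciferin detection reagent 20 min RT, luminescence in relative luminescence units.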

[5] = target: Cytochrome P450 1A2 (Homo sapiens) (UniProt P05177); test: Cytochrome P450 Family 1 Subfamily A Member 2 (CYP1A2) small molecule antagonists: luciferase reporter qHTS assay (AID 1671199); details: P450-Glo CYP1A2 enzyme, luciferin luminescence, 1 h; series mostly up to 115 µM; also: nearly all actives have a fitted effect of over 50% in size
Sequence of Cytochrome P450 1A2 (Homo sapiens) (P05177 whole entry, looked up): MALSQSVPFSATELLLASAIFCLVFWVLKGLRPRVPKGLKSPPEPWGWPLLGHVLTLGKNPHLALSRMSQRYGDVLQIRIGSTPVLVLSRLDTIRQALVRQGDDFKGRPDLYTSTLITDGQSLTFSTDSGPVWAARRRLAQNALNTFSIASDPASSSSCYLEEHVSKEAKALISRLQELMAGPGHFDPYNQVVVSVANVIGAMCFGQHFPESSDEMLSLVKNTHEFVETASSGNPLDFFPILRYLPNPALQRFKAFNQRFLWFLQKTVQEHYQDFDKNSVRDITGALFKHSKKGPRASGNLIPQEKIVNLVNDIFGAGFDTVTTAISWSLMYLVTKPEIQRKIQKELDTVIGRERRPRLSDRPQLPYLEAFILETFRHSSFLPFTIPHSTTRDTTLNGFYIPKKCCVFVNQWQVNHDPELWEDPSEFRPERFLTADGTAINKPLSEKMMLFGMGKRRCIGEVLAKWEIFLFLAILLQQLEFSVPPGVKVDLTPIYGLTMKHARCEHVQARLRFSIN
Procedure, shortened: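 Enzymatic CYP1A2 assay, human, luminescent: 10 min compound–enzyme–substrate preincubation, 1 h NADPH-dependent turnover, 20 min detection step, room temperature throughout. Reduced light indicates lower CYP1A2 activity.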

[6] = target: Cytochrome P450 3A4 (Homo sapiens) (UniProt P08684); test: Cytochrome P450 Family 3 Subfamily A Member 4 (CYP3A4) small molecule antagonists: luciferase reporter qHTS assay (AID 1671201); details: P450-Glo CYP3A4 enzyme, luciferin luminescence, 1 h; series mostly up to 115 µM; also: nearly all actives have a fitted effect of over 50% in size
Sequence of Cytochrome P450 3A4 (Homo sapiens) (P08684 whole entry, looked up): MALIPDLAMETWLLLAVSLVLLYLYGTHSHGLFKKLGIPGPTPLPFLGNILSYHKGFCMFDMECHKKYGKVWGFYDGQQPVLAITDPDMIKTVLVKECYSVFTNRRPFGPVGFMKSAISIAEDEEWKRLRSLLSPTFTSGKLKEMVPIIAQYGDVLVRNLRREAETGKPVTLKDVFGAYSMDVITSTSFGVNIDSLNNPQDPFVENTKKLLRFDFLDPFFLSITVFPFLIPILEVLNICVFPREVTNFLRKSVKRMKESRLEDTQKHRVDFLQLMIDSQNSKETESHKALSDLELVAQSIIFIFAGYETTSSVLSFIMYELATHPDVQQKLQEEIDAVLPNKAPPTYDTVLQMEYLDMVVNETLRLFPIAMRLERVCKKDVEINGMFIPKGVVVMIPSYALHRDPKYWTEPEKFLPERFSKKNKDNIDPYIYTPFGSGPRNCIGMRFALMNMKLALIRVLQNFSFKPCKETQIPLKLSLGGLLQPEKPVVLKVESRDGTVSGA
Procedure, shortened: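 Relative luminescence units after 20 min with luciferin detection reagent served as read-out. Beforehand, CYP3A4 turned over a proluciferin substrate for 1 h at room temperature with NADPH regeneration, following 10 min compound preincubation.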

[7] = target: Cytochrome P450 2C19 (Homo sapiens) (UniProt P33261); test: Cytochrome P450 Family 2 Subfamily C Member 19 (CYP2C19) small molecule antagonists: luciferase reporter qHTS assay (AID 1671197); details: P450-Glo CYP2C19 enzyme, luciferin luminescence, 1 h; series mostly up to 115 µM; also: nearly all actives have a fitted effect of over 65% in size
Sequence of Cytochrome P450 2C19 (Homo sapiens) (P33261 whole entry, looked up): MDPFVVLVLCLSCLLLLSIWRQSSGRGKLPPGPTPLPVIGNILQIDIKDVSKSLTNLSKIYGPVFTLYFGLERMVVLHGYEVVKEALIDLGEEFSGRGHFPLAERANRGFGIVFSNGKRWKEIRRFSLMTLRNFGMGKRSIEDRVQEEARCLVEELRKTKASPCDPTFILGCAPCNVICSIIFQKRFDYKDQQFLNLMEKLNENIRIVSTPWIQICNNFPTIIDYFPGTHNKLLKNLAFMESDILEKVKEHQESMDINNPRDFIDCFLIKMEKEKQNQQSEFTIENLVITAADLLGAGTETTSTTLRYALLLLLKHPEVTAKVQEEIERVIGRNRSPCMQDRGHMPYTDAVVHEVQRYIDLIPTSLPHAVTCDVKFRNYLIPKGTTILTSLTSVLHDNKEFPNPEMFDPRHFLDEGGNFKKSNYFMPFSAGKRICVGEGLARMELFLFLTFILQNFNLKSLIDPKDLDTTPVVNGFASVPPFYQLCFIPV
Procedure, shortened: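 Luminescent readout of CYP2C19 activity: luciferin product detected 20 min after adding detection reagent. Before that, compound and enzyme-substrate mix preincubated 10 min at room temperature; NADPH-regenerating system started a 1 h, 37C reaction. Ketoconazole as positive control.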

[8] = target: Voltage-gated inwardly rectifying potassium channel KCNH2 (Homo sapiens) (UniProt Q12809); test: Human Ether-a-go-go-Related Gene (hERG) channel small molecule antagonists: fluorescence cell-based qHTS assay (AID 1671200); details: hERG-U2OS cells, FluxOR thallium flux fluorescence; series mostly up to 76.8 µM; also: nearly all actives have a fitted effect of over 50% in size;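 as to activity change, negative = inhibition: hERG-expressing U2OS cells given a thallium stimulus after FluxOR II dye loading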
Sequence of Voltage-gated inwardly rectifying potassium channel KCNH2 (Homo sapiens) (Q12809 whole entry, looked up): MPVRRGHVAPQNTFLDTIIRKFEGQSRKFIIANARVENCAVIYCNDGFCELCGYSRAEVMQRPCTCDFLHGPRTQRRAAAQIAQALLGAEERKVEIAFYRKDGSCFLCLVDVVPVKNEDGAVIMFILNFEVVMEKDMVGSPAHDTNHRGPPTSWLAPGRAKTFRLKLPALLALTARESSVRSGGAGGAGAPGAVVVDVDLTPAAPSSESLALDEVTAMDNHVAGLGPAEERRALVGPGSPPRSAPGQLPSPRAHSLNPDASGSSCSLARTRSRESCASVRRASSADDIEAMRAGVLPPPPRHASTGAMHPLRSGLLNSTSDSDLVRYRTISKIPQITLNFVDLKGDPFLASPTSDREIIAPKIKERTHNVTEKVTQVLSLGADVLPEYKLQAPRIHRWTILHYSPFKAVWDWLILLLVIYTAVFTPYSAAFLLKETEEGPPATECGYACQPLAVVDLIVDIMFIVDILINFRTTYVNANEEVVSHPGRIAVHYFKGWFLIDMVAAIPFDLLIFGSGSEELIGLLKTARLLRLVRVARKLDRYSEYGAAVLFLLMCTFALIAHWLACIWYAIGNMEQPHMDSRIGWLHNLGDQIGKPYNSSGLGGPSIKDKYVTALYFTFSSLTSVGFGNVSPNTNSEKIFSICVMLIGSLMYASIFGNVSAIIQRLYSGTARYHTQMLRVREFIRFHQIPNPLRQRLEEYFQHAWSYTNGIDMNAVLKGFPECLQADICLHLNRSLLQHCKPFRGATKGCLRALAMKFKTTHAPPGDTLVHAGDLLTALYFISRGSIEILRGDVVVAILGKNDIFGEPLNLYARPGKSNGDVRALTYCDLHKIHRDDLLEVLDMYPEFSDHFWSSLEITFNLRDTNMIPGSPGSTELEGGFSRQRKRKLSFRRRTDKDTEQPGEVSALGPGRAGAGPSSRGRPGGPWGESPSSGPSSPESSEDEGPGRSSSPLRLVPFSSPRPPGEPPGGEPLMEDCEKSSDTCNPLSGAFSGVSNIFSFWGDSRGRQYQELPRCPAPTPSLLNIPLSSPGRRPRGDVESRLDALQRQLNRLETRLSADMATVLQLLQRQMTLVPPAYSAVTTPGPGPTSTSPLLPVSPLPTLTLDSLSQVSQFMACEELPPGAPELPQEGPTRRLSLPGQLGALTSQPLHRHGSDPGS
Procedure, shortened: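 Thallium served as the potassium surrogate; its influx into dye-loaded U2OS cells carrying the channel was measured by fluorescence over 2 min.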
Potency is read from the fitted curve at half-maximal effect.

Structure (SMILES) | Potency [1] | Potency [2] | Potency [3] | Potency [4] | Potency [5] | Potency [6] | Potency [7] | Potency [8] | activity change, negative = inhibition [1] | activity change, negative = inhibition [2]
CCCN(CCC)CCc1c[nH]c2ccccc12 | inactive | inactive | 0.351 µM (active) | inactive | 27.9 µM (active) | inactive |  |  |  | 
c1cc[c]([Sb]([c]2ccccc2)[c]2ccccc2)cc1 | inactive | inactive |  | 17.8 µM (active) | inactive |  | 17.8 µM (active) |  |  | 
Clc1ccc(C(Cl)(Cl)Cl)c(Cl)c1 | inactive | inactive |  | inactive |  |  | 80.2 µM (active) |  |  | 
Clc1ccc(-c2ccccc2)cc1 | inactive | inactive | inactive |  | 39.9 µM (active) |  |  | inactive |  | 
Clc1ccc(Oc2ccccc2)cc1 | inactive | inactive | inactive |  |  | inactive |  |  |  | 
Cc1cc(C)c(C2=C(OC(=O)CC(C)(C)C)C3(CCCC3)OC2=O)c(C)c1 | inactive | inactive | inactive |  | inactive | 37.3 µM (active) |  | inactive |  | 
C[C@]12Cc3nonc3C[C@@H]1CC[C@@H]1[C@@H]2CC[C@@]2(C)[C@H]1CC[C@]2(C)O | inactive | inactive |  | 24.5 µM (active) | inactive |  | 17.4 µM (active) | inactive |  | 
C[CH2][Hg][N]1C(=O)C2C(C1=O)C1(Cl)C(Cl)=C(Cl)C2(Cl)C1(Cl)Cl (centres undefined) |  |  | 16.9 µM (active) | 13.5 µM (active) |  | 13.5 µM (active) |  |  | 11.1% [at 23.8 µM] | -0.312% [at 23.6 µM]
COP(=O)(OC)SCn1c(=O)oc2cc(Cl)cnc21 | 0.252 µM (active) | 71 µM (active) |  | 31.7 µM (active) | 39.9 µM (active) |  | 25.2 µM (active) | inactive |  | 
N#C/C=C/C#N | inactive | inactive |  | 37.3 µM (active) | 29.6 µM (active) |  | 18.7 µM (active) | inactive |  | 
Cn1cc(C2=C(c3cn(C4CCN(Cc5ccccn5)CC4)c4ccccc34)C(=O)NC2=O)c2ccccc21 | inactive | inactive | inactive | 3.09 µM (active) | inactive | inactive |  |  |  | 
CCC(C)(C)C(=O)OC1=C(c2ccc(Cl)cc2Cl)C(=O)OC12CCCCC2 | inactive | inactive | inactive | 31.7 µM (active) |  | 14.2 µM (active) |  | inactive |  | 
O=[N+]([O-])c1cc(C(F)(F)F)c(Cl)c([N+](=O)[O-])c1Cl | inactive | inactive | inactive | 12.6 µM (active) | 11.2 µM (active) |  |  | 27.5 µM (active) |  | 
COC[C@H](C)N(C(=O)CCl)c1c(C)csc1C | inactive | inactive | inactive |  | inactive |  |  | inactive |  | 
COc1ccc(OC)c(C=O)c1 | inactive | inactive | inactive |  | 28.3 µM (active) | inactive |  | inactive |  | 
Nc1ccc(Cc2ccc(N)c(Cl)c2)cc1Cl | inactive | inactive |  | 61.2 µM (active) | 27.3 µM (active) | 3.44 µM (active) | 6.86 µM (active) | inactive |  | 
N#Cc1c(-c2ccc(Cl)cc2)[nH]c(C(F)(F)F)c1Br | inactive | inactive |  | 11.2 µM (active) | 0.317 µM (active) | inactive | 39.9 µM (active) |  |  | 
CCCOCC(=Nc1ccc(Cl)cc1C(F)(F)F)n1ccnc1 | inactive | inactive |  | 5.03 µM (active) | 8.94 µM (active) | 0.283 µM (active) | 0.71 µM (active) | 48.9 µM (active) |  | 
Fc1cccc(Cl)c1CCl | inactive | inactive |  | inactive | 39.9 µM (active) | inactive | inactive | inactive |  | 
CC(C)N1C(=O)N(c2ccccc2)CSC1=NC(C)(C)C | inactive | inactive |  | 6.33 µM (active) | 31.7 µM (active) | 31.7 µM (active) | 7.1 µM (active) |  |  | 
CC(C)(C)c1cc([N+](=O)[O-])cc(C(C)(C)C)c1O | inactive | inactive |  | 12.6 µM (active) | 31.7 µM (active) | inactive | 31.7 µM (active) |  |  | 
Nc1ccc([N+](=O)[O-])cc1Cl | inactive | inactive |  | inactive | 25.2 µM (active) | inactive | inactive | inactive |  | 
Nc1ccccc1C(=O)Oc1ccc2ccccc2c1 | inactive | inactive |  | 20 µM (active) | 14.2 µM (active) | inactive | 35.6 µM (active) |  |  | 
